Efflux pump inh: inhibitors of Candida antifungal efflux pumps expressed in yeast | S. cerevisiae Candida pump triplex, Nile Red efflux | inhibition, % at 10 µM | hit rate 0.44% among 330,000;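 active = plate passing quality check with inhibition over a set limit, or well fluorescence over plate mean plus 4 SD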;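 also: Nile Red retained in pooled yeast measured as flow cytometry median fluorescence; 0% = buffer negative control and 100% = Enniatin B positive control; higher means more Nile Red kept so more efflux inhibition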
LAP4-GFP MLPCN: alters LAP4-GFP fluorescence in TOR pathway yeast screen. hit rate 0.34% among 320,000. S. cerevisiae LAP4-GFP multiplex, flow cytometry GFP, 3 h; median GFP as percent of DMSO wells. GFP response vs DMSO, % at 10 µM;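 active = GFP response vs DMSO above a set limit, about the screen mean plus 3 SD, cut at about 150% in these data; inconclusive = under 70 cell events counted for the yeast strain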
CIT2 TOR yeast: alters CIT2-GFP fluorescence in TOR pathway yeast screen | S. cerevisiae CIT2-GFP strain, flow cytometry, 3 h; 100 means same as DMSO wells | GFP response vs DMSO, % at 10 µM | hit rate 0.065% among 320,000;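 active = GFP response relative to DMSO above a set limit, near the screen mean plus 3 SD, cut at about 150% in these data; inconclusive = Fewer than 70 cells measured for a yeast strain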;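 also: ratio of well median GFP fluorescence to mean of DMSO wells on the plate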
RPL19A TOR yeast: yeast TOR pathway RPL19A-GFP modulation; S. cerevisiae RPL19A-GFP strain, flow cytometry, 3 h; stronger effect = lower value; AID 2025; percent response vs DMSO, % at 10 µM; hit rate 0.3% among 330,000;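 active = percent response vs DMSO below 50%; inconclusive = fewer than 70 events counted for the yeast strain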;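 also: median channel GFP fluorescence of the barcoded RPL19A-GFP strain; ratio of sample median GFP to plate DMSO average so 100% = DMSO; lower means less RPL19A-GFP as with rapamycin TOR inhibition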
AGP1 TOR yeast: alters AGP1-GFP fluorescence in TOR pathway yeast screen; AID 2066; S. cerevisiae AGP1-GFP multiplex flow cytometry, 3 h; GFP as percent of DMSO wells; hit rate 0.02% among 320,000; GFP response vs DMSO, % at 10 µM;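 active = GFP response relative to DMSO above a set limit, near screen average plus 3 SD, cut at about 150% in these data; inconclusive = fewer than 70 cells counted for the yeast strain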;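 also: median GFP channel fluorescence of the gated AGP1 strain per well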
MEP2 TOR yeast: alters MEP2-GFP fluorescence in TOR pathway yeast screen | S. cerevisiae MEP2-GFP strain, flow cytometry GFP, 3 h; 100% = DMSO control level | GFP response vs DMSO, % at 10 µM | hit rate 0.51% among 330,000;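 active = GFP response versus DMSO above a set limit, roughly screen mean plus 3 SD, cut at about 180% in these data; inconclusive = fewer than 70 cells counted for a yeast strain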;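 also: median GFP fluorescence of the barcode-gated MEP2-GFP cells per well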
Yeast cmpd fluor: counter-screen for efflux pump inhibitors: compound fluorescence | shares compounds with Efflux pump inh | S. cerevisiae AD/pABC3, flow cytometry | fluorescence ratio to DMSO, % at 10 µM | hit rate 4% among 1,700 | AID 588517;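 active = fluorescence ratio to DMSO above its plate's cutoff, the plate mean ratio plus 5 SD, cut at about 210% in these data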;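 also: unstained yeast with no Nile Red so the signal is compound autofluorescence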
Mdr1 pump inh: Candida Mdr1 efflux pump inhibition. S. cerevisiae AD/CaMDR1, Nile Red efflux, flow cytometry. shares compounds with Efflux pump inh. AID 588518. hit rate 1% among 1,700. inhibition, % at 10 µM; in the data active = inhibition above about 26%;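 also: 0% = DMSO vehicle and 100% = reference inhibitor; higher means more Nile Red retained so more efflux inhibition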
CaCdr2 efflux inh: blocks the Candida albicans Cdr2 efflux pump in yeast | shares compounds with Efflux pump inh | S. cerevisiae AD/CaCDR2, Nile Red retention, flow cytometry | Nile Red retention ratio vs DMSO, % at 10 µM | hit rate 4% among 1,700; in the data active = Nile Red retention ratio vs DMSO above about 190%;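 also: higher ratio means more blocking of Cdr2 efflux of the dye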
Cdr1 pump inh: Candida Cdr1 efflux pump inhibition | S. cerevisiae AD/CaCDR1, Nile Red efflux, flow cytometry | inhibition, % at 10 µM | hit rate 1% among 1,700 | AID 588522 | shares compounds with Efflux pump inh;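 active = inhibition above the screen-wide mean plus twice its standard deviation, cut at about 32% in these data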
* hit, by the source's call; ? = inconclusive; / = no result shown; + = active, no number; [ ] = another dose, or the depositor's remark. The list is not random: actives were taken first. Their share in the collection is about 1.3%.

SMILES | Efflux pump inh | LAP4-GFP MLPCN | CIT2 TOR yeast | RPL19A TOR yeast | AGP1 TOR yeast | MEP2 TOR yeast | Yeast cmpd fluor | Mdr1 pump inh | CaCdr2 efflux inh | Cdr1 pump inh
[N-]=[N+]=NCCN1CCC(O)CCC1=O (centres undefined) | 0.0 | 97.6 | 104.0 | 99.6 | 105.8 | 104.1 | / | / | / | /
Cc1ccccc1N1C(=O)CC(=O)N(c2ccccc2C)C1=O | -0.2 | 95.3 | 101.8 | 102.0 | 99.6 | 102.9 | / | / | / | /
CC[n+]1c(/C=C/C=C/c2ccc(N(C)C)cc2)sc2ccccc21 | 9.9* | 366.5*[may fluoresce red] | 103.3 | ? | 106.3 | 103.2 | + | 10.1 | 113.8 | 0.1
CCN1/C(=C\C=C\C2=[N+](CC)c3ccccc3C2(C)C)C(C)(C)c2ccccc21 | 3.2* | 129.1 | 104.8 | 100.1 | 107.2 | 123.8 | / | 1.0 | 251.3* | 1.4
CC(Cc1ccccc1)[n+]1cc(/N=C(\N)[O-])on1 (centres undefined) | 1.1* | 97.6 | 91.3 | 94.2 | 97.5 | 86.2 | 95.5 | -0.2 | 103.0 | 0.0
O=P(Nc1ccccc1Cl)(c1ccccc1)c1nc2c(s1)CCCC2 (centres undefined) | 0.1 | 76.5 | 103.3 | 102.2 | 102.4 | 103.4 | / | / | / | /
COC(=O)C1=CO[C@@H](C)[C@@H]2CN(CCc3c[nH]c4ccccc34)CC[C@H]12 | 0.0 | 106.4 | 97.1 | 98.3 | 102.3 | 94.1 | / | / | / | /
O=c1[nH]c(=S)[nH]c(O)c1/C=C1/C=c2ccccc2=N1 | 0.5* | 103.1 | 116.5 | 103.2 | 104.5 | 128.2 | 96.6 | 0.0 | 118.4 | 0.1
CCCCCc1cc(O)c2c3c(c(=O)oc2c1)CN(C)CC3 | -0.1 | 102.0 | 88.4 | 86.5 | 97.4 | 87.0 | / | / | / | /
C=CCN1CCc2cccc3c2[C@H]1Cc1ccc(O)c(O)c1-3 | -0.1 | 87.8 | 90.3 | 100.7 | 91.2 | 107.2 | / | / | / | /
Fc1ccccc1CN1CCN(c2ccc(Cl)cc2)CC1 | 1.7* | 100.7 | 102.6 | 102.8 | 104.5 | 106.6 | 91.8 | -0.3 | 89.3 | 0.0
O=C(N/N=C/c1c(O)n(Cc2ccccc2)c(=O)[nH]c1=O)c1ccccc1O | 13.9* | 89.0 | 100.1 | 98.7 | 100.3 | 92.8 | 97.6 | -0.2 | 100.7 | -0.1
CN1C2CCC1CC(OC(=O)CCN1CCCC1)C2 (centres undefined) | 0.5* | 106.9 | 98.9 | 99.6 | / | 105.3 | 101.7 | 0.0 | 107.2 | 0.0
O=P(Nc1c(Cl)cccc1Cl)(c1ccccc1)c1nc2c(s1)CCCC2 (centres undefined) | 5.9* | 95.4 | 98.2 | 100.1 | 101.9 | 102.9 | 109.0 | -0.7 | 101.7 | -0.1
O=C(N/N=C/c1c(O)n(Cc2ccc(F)cc2)c(=O)[nH]c1=O)c1ccccc1O | 0.0 | 98.2 | 94.8 | 101.4 | 103.8 | 104.3 | / | / | / | /
CC(=O)[C@@]1(O)CCC2C3CC=C4C[C@@H](O)CC[C@]4(C)C3CC[C@@]21C (some centres undefined) | 0.1 | 92.6 | 95.5 | 100.4 | 95.5 | 93.5 | / | / | / | /
CN(C)c1ccc(/C=C/C=C/c2sc3ccccc3[n+]2C)cc1 | -0.1 | 134.8 | 110.0 | 82.3 | 105.8 | 104.7 | / | / | / | /
CC(=O)NC(Cc1ccc(N(CCCl)CCCl)cc1)C(=O)NC(CC(C)C)C(=O)O (centres undefined) | -0.4 | 97.4 | 103.5 | 99.0 | 100.3 | 93.3 | / | / | / | /
CN(C)c1cc[n+](CC(O)C[n+]2ccc(N(C)C)cc2)cc1 | 0.0 | 111.2 | 90.7 | 102.6 | 92.4 | 94.9 | / | / | / | /
C=CCN1C(=O)NC(=O)/C(=C/c2cc3c4c(c2)CCCN4CCC3)C1=O | 1.6* | 95.5 | 85.2 | 105.0 | 99.6 | 104.5 | 118.0 | -0.3 | 114.1 | -0.1
CC(C)[C@H]1C(=O)O[C@H](C(C)C)C(=O)N(C)[C@@H](C(C)C)C(=O)O[C@H](C(C)C)C(=O)N(C)[C@@H](C(C)C)C(=O)O[C@H](C(C)C)C(=O)N1C | 85.6* | 98.7 | 87.6 | 95.7 | 95.7 | 98.1 | 92.1 | 122.6* | 114.4 | 79.9*
